Hit rate of the full screen: of about 6,200 compounds, about 2,900 (47%) were called active. Cut-off read from the data, not from the text of the source: active = inhibition above about 50%; inactive = the rest. The set was probably picked from earlier hits. The list shows a part of the results.

The values below come from PubChem BioAssay AID1259343 (VanderVen Lab, College of Veterinary Medicine, Cornell …, 2017).

The assay is described as follows: Mycobacterium tuberculosis growth inhibition, primary screen (AID 1259343). As to conditions: inhibition: at 10 µM, stronger effect = higher value; outcome: 10 uM.
As for `O=C(CCl)Nc1ccc(OC(F)F)c(Cl)c1`, the inhibition (as a rule, the drop in the measured response relative to a control, in per cent) was 86.6% (active). Then `COC(=O)CSc1ncnc2c1nnn2Cc1ccc(F)cc1`, with -38.1% (inactive).

On to `O=C(O)c1ccc2c(c1)CCN2C(=O)c1cnn(-c2ccccc2)c1`, for which the inhibition was 15.4% (inactive). With `c1cnc(N2CCN(Cc3csc(-c4cccs4)n3)CC2)nc1`, the inhibition was 40.8% (inactive). Then `Cc1ccccc1CNc1cccc([N+](=O)[O-])c1`, with 35.8% (inactive). Next, `Cc1nnc(NC(=O)c2ccc(C(F)(F)F)cc2)o1`: 101% (active); `Cc1nc(N2CCNC(=O)C2)c2c(CC(C)C)csc2n1`: -15.6% (inactive). Then `Cc1cccc2sc(N(Cc3ccccc3)C(=O)c3ccno3)nc12`, with 35.8% (inactive); and `O=[N+]([O-])c1cnc(Nc2cccc(O)c2)c([N+](=O)[O-])c1`, with 75.9% (active). Turning to `Cc1nc(-n2nc(-c3ccco3)cc2NC(=O)C2CC2)[nH]c(=O)c1C`, the inhibition was 99.8% (active). Then `CCCn1cc(CNC(=O)c2ccc(Cl)cn2)cn1`, with -32.2% (inactive); and `N#CC1=C2Sc3ccccc3N2C(O)(C(F)(F)F)C(C(=O)C(F)(F)F)=C1` (stereo not drawn), with 71.5% (active). Then `CN1CC2([N+](=O)[O-])C=C(Oc3ccc(F)cc3)CC([N+](=O)[O-])(C1)C2` (stereo not drawn), with 94.6% (active); and `Cc1cccc(OCCC(=O)Nc2ccc3c(c2)oc(=O)n3C)c1C`, with 15.8% (inactive).

In the case of `COCCC(=O)N1CCC(C(=O)Nc2cccc(-c3cccc(Cl)c3)c2)CC1`, the inhibition was 8.7% (inactive). `CCc1cc(=O)[nH]c(-n2nc(C)cc2NC(=O)C2CC2)n1`: the inhibition is 101% (active). Then `Nc1ccc(-c2nc3cc(Cl)ccc3o2)cc1`, with 90.3% (active); and `CCOc1cccc(OCCOc2cccc(Br)c2)c1`, with 36.5% (inactive); and `Cc1ccc(-n2ccnc(NCC(C)c3ccccc3)c2=O)cc1C` (stereo not drawn), with 68.9% (active). For `CCc1ccc(NC(=O)C(C)n2cc(C(F)(F)F)ccc2=O)cc1` (stereo not drawn), the inhibition was 49.6% (inactive). With `N#Cc1ccc(OCCn2nccc2-c2ccncc2)cc1`, the inhibition was 61.2% (active).

`CC(NCCC(c1ccccc1)c1ccccc1)c1ccccc1` (stereo not drawn): the inhibition was 58.2% (active).

As to `C1=CC(c2ccc(C=NNc3nc4ccccc4s3)s2)CC1` (stereo not drawn), the inhibition is 99.1% (active). As for `CN(C)c1ccc(Nc2nc(-c3cccs3)cs2)cc1`, the inhibition is 18.8% (inactive).

With `CN(C)C=Nc1nc(-c2ccc3ccccc3c2)cs1`, the inhibition is -25.4% (inactive). Next, `O=[N+]([O-])c1ccc(C=NNc2ccc(Cl)c(Cl)c2)o1`: 93.2% (active); `O=C(NN=Cc1ccc(O)cc1)c1cc(C23CC4CC(CC(C4)C2)C3)[nH]n1`: 16.7% (inactive). Then `O=C(CCl)N1CCSC1c1ccccc1F` (stereo not drawn), with 99.6% (active); and `O=C(Nc1cccc(-c2cccc(F)c2)c1)C1CCN(Cc2cccs2)CC1`, with 36.5% (inactive); and `Cc1cccc(-c2ccc(NC(=O)C3CCN(C(=O)CCc4cnn(C)c4)CC3)cc2)c1`, with 87.8% (active). Next, `CN(Cc1ccc(Cl)cc1Cl)C(=O)C1CCN(c2ccccc2[N+](=O)[O-])CC1`: 45% (inactive). Consider `CC(C)CCOc1ncnc2c1sc1nc3c(cc12)COC(C)(C)C3`, for which the inhibition was 63.6% (active). Next, `COc1ccccc1-c1nnc(SCC(=O)c2ccc3c(c2)OCO3)o1`: -33.1% (inactive); `NC(N)=NCCCCN=C(N)N`: 0.43% (inactive); `O=C(O)c1ccccc1CSc1ccc(N2CCCCC2)cc1`: 34.9% (inactive).

Take `Cc1ccc(Cl)cc1N1CCN(Cc2nc(C3CC3)no2)CC1`: the inhibition is -5.02% (inactive). Then `CC1CCCN(Cc2csc(NC(=O)c3cccc(I)c3)n2)C1` (stereo not drawn), with 50.6% (active); and `O=c1cc(-c2ccccc2)nc2sc(Br)nn12`, with 102% (active). Next, `O=c1ccc(-c2cccc(Br)c2)nn1Cc1ccccc1`: 22.6% (inactive); `O=C1CCCC2=C1C(c1ccncc1)NC(=O)N2Cc1ccccc1` (stereo not drawn): 85.2% (active). Regarding `CC(C)Nc1nc(-c2ccc(Br)s2)cs1`, the inhibition was 17.8% (inactive). Next, `COc1ccc(-n2nnnc2SCCOc2ccc(Br)cc2)cc1`: “inactive”. Next, `CCOc1ccc(NC(=O)N2CCC(Cc3ccc4c(c3)OCO4)CC2)cc1`: 64% (active); `c1ccc(-c2noc(CCCc3c[nH]c4ccccc34)n2)cc1`: 71.6% (active). Then `CCc1c(C)c(C#N)c2[nH]c3ccccc3n2c1=S`, with 40.8% (inactive); and `Cc1c(C(=O)NCc2ccc(Cl)c(Cl)c2)sc(=O)n1Cc1cccc(F)c1`, with 41.3% (inactive); and `Cc1[nH]c2ccccc2c1C(c1cccnc1)c1c(C)[nH]c2ccccc12`, with 45.9% (inactive).

For the compound `Cc1cc(=O)[nH]c(-n2nc(C)cc2NC(=O)C(C)C)n1`, the inhibition is 100% (active). Next, `O=c1oc(-c2ccco2)nc2ccc(Br)cc12`: 41.6% (inactive); `Cc1cc(NC(=O)c2cc(CC(C)C)on2)no1`: 47.4% (inactive). Then `Cc1[nH]n(-c2ccc(Cl)cc2)c(=O)c1C1=C(c2c[nH]c3ccccc23)C(=O)N(Cc2ccc(F)cc2)C1=O`, with 61.5% (active). Next, `N#Cc1nc(NC(=O)C2CC2c2ccc(Br)cc2)[nH]c1C#N` (stereo not drawn): 81.5% (active); `Fc1ccc(NN=Cc2c[nH]c3ccccc23)c(F)c1`: 90.6% (active). With `C=CCN1C(=O)NC(=O)/C(=C/c2ccc(OCc3ccccc3F)cc2)C1=O`, the inhibition is 37.1% (inactive).

As for `CCc1nc2sc3c(NCC4CCCO4)ncnc3c2c2c1CCCC2` (stereo not drawn), the inhibition was 57.2% (active). Then `O=C1/C(=C/c2cc3ccccc3o2)Oc2cc(O)ccc21`, with 3.03% (inactive); and `CCC(C)(C)C1CCC(NC(=O)c2cccc(-n3cnnn3)c2)CC1` (stereo not drawn), with 24.6% (inactive); and `CC(C)N(C(=O)c1ccc(-c2cccc(C(F)(F)F)c2)s1)C(C)C`, with 66.1% (active). Then `Cc1noc(C)c1C(=O)Nc1nc2cc(C(C)(C)C)ccc2o1`, with 100% (active). `Cc1csc(Nc2ccc(Cl)cc2)[n+]1-c1ccc(Cl)cc1`: the inhibition was 16% (inactive). Next, `CN(C(=O)c1cc(Cl)sc1Cl)c1ccc(-c2onc3c2CCc2ccccc2-3)cc1`: 35.5% (inactive).

Take `O=c1[nH]c(=S)[nH]c2sccc12`: the inhibition was -6.61% (inactive). Next, `Cc1ccc(-c2cnn3c(-n4nc(C)cc4C)cc(C)nc23)cc1`: 47.1% (inactive); `Cc1cc(OCc2nc(C(=O)NCC(C)C)cs2)ccc1Cl`: 8.24% (inactive). As for `O=C(NC1CCN(c2ccccc2C(=O)NCc2ccc(F)cc2)CC1)c1ccc(C(F)(F)F)cc1`, the inhibition is -29.8% (inactive). Next, `O=C(Nc1ccc(N2CCN(C(=O)c3ccc(-c4cccc(Cl)c4)s3)CC2)nc1)c1ccco1`: 38.5% (inactive); `O=C(O)c1ccc(Oc2cccc(Br)c2)cc1`: 91.5% (active); `CC1CCC(NC(=O)c2sccc2-n2cccc2)CC1` (stereo not drawn): 87.7% (active). Then `O=C1[C@H]2C(c3ccccc3)=NN(c3ccccc3)[C@H]2C(=O)N1c1ccccc1`, with 73% (active); and `COc1cc(C(C)=O)ccc1Oc1cnccn1`, with 3.02% (inactive); and `O=C(NC(=S)NCCc1ccccc1)C1CCCCC1`, with 68.9% (active). Then `COc1ccc(C(=O)NC(C)c2ccc(Cl)cc2Cl)cc1` (stereo not drawn), with 55.6% (active); and `COc1ccccc1OCCCOc1ccc(C)cc1Br`, with 34.8% (inactive).

As to `CSc1ccc(-c2csc(N)n2)cc1`, the inhibition was 8.66% (inactive). Then `COc1cc(OC)c2c(=O)c(-c3ccccc3)coc2c1`, with 70.5% (active); and `Cc1cc(C)cc(NC(=O)CSc2nccn(-c3ccc(F)cc3)c2=O)c1`, with 48.7% (inactive). Next, `Cc1ccc(CN(C)Cc2nc(-c3ccc4c(c3)OCO4)no2)o1`: 90.8% (active). Next, `O=C(Nc1ccc(F)cc1F)N1CCC(Cc2ccc(C(F)(F)F)cc2)CC1`: 62.3% (active); `CC(NC(=O)c1cnsn1)c1cccc(Cl)c1` (stereo not drawn): 42.3% (inactive). As for `CN(Cc1ccco1)C(=O)c1cnc(-c2ccc3c(c2)OCO3)nc1Nc1ccccc1`, the inhibition was 47.5% (inactive). Next, `Cc1cccc(Nc2ccc(NCCNS(=O)(=O)c3ccc(F)cc3)nn2)n1`: 30.2% (inactive); `CCCCCNC(=O)N1CC2C3CCC(C3)C21` (stereo not drawn): 28.6% (inactive); `NC(=O)CC1CCN(Cc2noc(Cc3ccc(Br)cc3)n2)CC1`: 24.6% (inactive). Then `CC(C)(C)C(=O)/C=c1/[nH]c(=O)/c(=C/c2ccc(F)c(Br)c2)s1`, with 101% (active); and `Cc1ccc(C2=CCN(C(=O)CNC(=O)C3CCCCC3)CC2)cc1`, with 93.1% (active). Next, `COc1ccccc1NC(=S)N=C1CCN(c2ccccc2)N1`: 19.3% (inactive); `CCN(CCn1cccn1)Cc1nc(-c2ccc3c(c2)OCO3)no1`: 90.5% (active); `S=C(Nc1ccc(Cl)cc1)Nc1ccc2cn[nH]c2c1`: 37.2% (inactive).

Consider `N=C1C=CC(=C(c2cccc(N)c2)c2cccc(N)c2)C=C1`, for which the inhibition was 68.4% (active). Next, `Cc1ccc(-n2ncc3c(C)nn(Cc4ccccc4F)c(=O)c32)c(C)c1`: 37.1% (inactive). As to `O=C(NCC(F)(F)F)c1cccc(Oc2ccccc2)c1`, the inhibition is 74.4% (active). Then `O=C(NCCc1c[nH]c2ccccc12)c1cn(Cc2ccccc2Cl)nn1`, with 21.3% (inactive); and `COCC1CCCN(c2nncc(-c3ccc(Cl)cc3)n2)C1` (stereo not drawn), with 9.94% (inactive). Then `Fc1ccccc1CSc1ncnc2c1nnn2Cc1ccccc1F`, with 94.8% (active). Then `Cn1ccc(C(=O)NCCc2ccc(OCc3ccccc3)cc2)cc1=O`, with 65.2% (active); and `Cc1ccc(S(=O)(=O)NCC(C)n2nc(C)cc2C)cc1` (stereo not drawn), with 10.1% (inactive). Regarding `Nc1ccc2scnc2c1`, the inhibition was 94.5% (active). Then `O=C(CCl)Nc1cc([N+](=O)[O-])ccc1Cl`, with 71.2% (active). Next, `O=C(O)c1cn(Cc2ccc(F)cc2)nc1OCc1ccc(F)cc1`: 47.5% (inactive); `CCOc1ccc2nc(NC(=O)c3ccc(C)o3)sc2c1`: 25.2% (inactive).

Regarding `O=C(Nc1ccccc1)c1cc(C2CCCN(C(=O)C/C=C/c3ccccc3)C2)on1` (stereo not drawn), the inhibition is 43% (inactive). Next, `COc1ccc(C)cc1CCNC(=O)c1ccsc1`: 26.8% (inactive). For `COc1cccc(C2=NN(C(C)=O)C(C(=O)N(CC(C)C)CC(C)C)O2)c1` (stereo not drawn), the inhibition is -4.2% (inactive). Then `CCc1nc2ccc(C(=O)NCCOc3ccc(OC)cc3)cn2c1N(C=O)Cc1ccc(OC)cc1`, with 47% (inactive); and `CCN(CCNC(=O)NCC1CCCC1)C(=O)OC(C)(C)C`, with 47.4% (inactive). For `Cc1noc(C)c1CN1CCN2C(C(=O)Nc3ccc(-n4cccc4)cc3)=COC2=NC1=O`, the inhibition is 90.5% (active). Then `COc1cccc(Oc2ccc3c(C4CC4)noc3n2)c1`, with 93% (active); and `C(=NNc1ccc2ccccc2n1)c1ccccn1`, with -19.7% (inactive).
